Measurements reported in PubChem BioAssay (Tox21).
Records with an inconclusive call do not appear. Calls of active or inactive are those of the source. Unless noted, calls follow the shape of the dose curve; as a rule, active = well fitted curve in the direction sought with a large enough effect in the repeat runs; inconclusive = weak or mixed curves; inactive = no such curve, though single readings can be large; an effect the other way counts as inactive or inconclusive.

How the values were obtained:
[1] = qHTS assay to identify small molecule agonists of H2AX (AID 1224845; active = well fitted activation curve with a large enough effect in the signal ratio in the repeat runs, not every such curve was filed as active; the % refers to the signal ratio)
Procedure, shortened: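 Wild-type CHO-K1 cells plated overnight, then exposed 3 hr at 37C to compounds at 15 concentrations (0.76% DMSO). Lysed, then HTRF anti-pH2AX(S139)-cryptate/anti-H2AX-d2 detection after 24 hr at room temperature; emissions 665 and 620 nm.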

[2] = qHTS assay to identify small molecule agonists of the hypoxia (HIF-1) signaling pathway (AID 1224846; active = well fitted activation curve with a large enough effect in the signal ratio in the repeat runs, not every such curve was filed as active; the % refers to the signal ratio)
Procedure, shortened: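 Reporter induction in HRE-bla ME-180 cells is taken as agonism: cells sit 5 hrs after plating, receive compounds or DMSO only, incubate 17 hrs at 37C under 5% CO2, and are loaded with CCF4-AM for beta-lactamase FRET measurement.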

[3] = qHTS assay to identify small molecule agonists of H2AX - cell viability counter screen (AID 1224847; calls by dose curve; also: top concentration of the series differs between compounds; nearly all actives have a fitted effect of over 30% in size)
Procedure, shortened: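 After overnight plating of 1000 CHO-K1 cells per well, a 15-concentration compound series was applied for 3 hr at 37C. Luminescence from CellTiter-Glo, read following 30 min at room temperature, reflected cell viability.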

[4] = qHTS assay to identify small molecule antagonists of the estrogen related receptor (ERR) signaling pathway from Tox21 library (AID 1224848); also: nearly all actives have a fitted effect of over 50% in size
Procedure, shortened: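 First, 2,000 ERR cells per well were plated and held 6 h at 37 C/5% CO2. Next, compounds in DMSO were pinned in and left 18 h at 37 C. Finally, ONE-Glo was added and luminescence read after 30 min at room temperature.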

[5] = qHTS assay to identify small molecule agonists of the estrogen related receptor (ERR) signaling pathway from Tox21 library (AID 1224849; calls by dose curve; also: nearly all actives have a fitted effect of over 15% in size)
Procedure, shortened: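 Tox21 compounds tested for ERR agonism in an NTP reporter cell line: 18 h treatment at 37 C, then ONE-Glo luminescence.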

[6] = qHTS RealTime-Glo MT Cell Viability Assay in HepG2 cells - 24 hour (AID 1224867); also: nearly all actives have a fitted effect of over 50% in size
Procedure, shortened: (§1)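 Viability was tracked continuously by NanoLuc luminescence from prosubstrate reduced by living HepG2 cells, at successive time points over 40 h of compound exposure. Cells with reagent were preincubated 5 h at 37 °C before compound addition.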

[7] = qHTS RealTime-Glo MT Cell Viability Assay in HEK293 cells - 32 hour (AID 1224868); also: top concentration of the series differs between compounds; nearly all actives have a fitted effect of over 50% in size
Procedure, shortened: (§2)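 Viability tracked continuously by luminescence as live cells reduce a prosubstrate for NanoLuc; HEK293 cells preincubated 5 h, compound-treated at 37 C, and read at 0, 8, 16, 24, 32 and 40 h.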

[8] = A CellTox Green Cytotoxicity Assay to monitor cytotoxicity in HEK293 cells - 0 hour (AID 1224869); also: nearly all actives have a fitted effect of over 50% in size
Procedure, shortened: (§3)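 Tox21 screen in HEK293: membrane-impermeant cyanine dye fluoresces on binding dead-cell DNA; compound pinned 5 h post-seeding, plates held at 37 C, signal read repeatedly through 40 h.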

[9] = qHTS RealTime-Glo MT Cell Viability Assay in HepG2 cells - 40 hour (AID 1224870); also: nearly all actives have a fitted effect of over 50% in size
Procedure, shortened: (§4)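 HepG2 cells mixed with RealTime-Glo MT reagents (NanoLuc plus cell-permeant prosubstrate) were seeded at 600 cells/well, incubated 5 h at 37 C/5% CO2, then pinned with compounds in DMSO; nonlytic luminescence tracked viability during 40 h treatment.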

[10] = A CellTox Green Cytotoxicity Assay to monitor cytotoxicity in HEK293 cells - 40 hour (AID 1224871); also: nearly all actives have a fitted effect of over 45% in size
Procedure, shortened: as §3

[11] = qHTS RealTime-Glo MT Cell Viability Assay in HepG2 cells - 8 hour (AID 1224873); also: nearly all actives have a fitted effect of over 55% in size
Procedure, shortened: as §4

[12] = qHTS RealTime-Glo MT Cell Viability Assay in HEK293 cells - 40 hour (AID 1224874); conditions: RealTime-Glo luminescence; max response: active compounds read low; also: nearly all actives have a fitted effect of over 50% in size
Procedure, shortened: (§5)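 HEK293 + NanoLuc + prosubstrate, 600 cells/well; 5 h, 37 C/5% CO2; compound 23 nL in DMSO by pintool; 37 C; luminescence read at 0, 8, 16, 24, 32 and 40 h time points.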

[13] = A CellTox Green Cytotoxicity Assay to monitor cytotoxicity in HEK293 cells - 24 hour (AID 1224875); also: series mostly up to about 77 µM; nearly all actives have a fitted effect of over 45% in size
Procedure, shortened: as §3

[14] = qHTS RealTime-Glo MT Cell Viability Assay in HepG2 cells - 32 hour (AID 1224877); also: nearly all actives have a fitted effect of over 55% in size
Procedure, shortened: as §1

[15] = A CellTox Green Cytotoxicity Assay to monitor cytotoxicity in HEK293 cells - 32 hour (AID 1224881); also: nearly all actives have a fitted effect of over 40% in size
Procedure, shortened: as §3

[16] = qHTS RealTime-Glo MT Cell Viability Assay in HEK293 cells - 16 hour (AID 1224872)
Procedure, shortened: as §2

[17] = A CellTox Green Cytotoxicity Assay to monitor cytotoxicity in HepG2 cells - 16 hour (AID 1224876); also: nearly all actives have a fitted effect of over 45% in size
Procedure, shortened: (§6)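 Measurements at 0, 8, 16, 24, 32 and 40 h of treatment captured CellTox Green fluorescence in HepG2 cells that had been co-plated with reagent and preincubated 5 h at 37 C/5% CO2.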

[18] = A CellTox Green Cytotoxicity Assay to monitor cytotoxicity in HepG2 cells - 24 hour (AID 1224878); also: nearly all actives have a fitted effect of over 45% in size
Procedure, shortened: as §6

[19] = A CellTox Green Cytotoxicity Assay to monitor cytotoxicity in HepG2 cells - 40 hour (AID 1224879); also: nearly all actives have a fitted effect of over 40% in size
Procedure, shortened: as §6

[20] = qHTS RealTime-Glo MT Cell Viability Assay in HEK293 cells - 0 hour (AID 1224880)
Procedure, shortened: as §5
% is scaled to controls: 0 for no effect and ±100 for the full control effect.

C=COCC1CCC(COC=C)CC1 (stereo unspecified)
inactive: Potency [1] | outcome [2] | outcome [3] | Potency [4] | outcome [5] | outcome [6] | Potency [7] | outcome [8] | Potency [9] | Potency [10] | outcome [11] | max response [12] -3.6% | outcome [13] | Potency [14] | outcome [15]

COc1cc(C)nc(-n2nc(C)cc2OC)n1
inactive: Potency [1] | outcome [2] | outcome [3] | Potency [4] | outcome [5] | outcome [6] | Potency [7] | outcome [8] | Potency [9] | Potency [10] | Potency [16] | outcome [11] | max response [12] -0.0998% | outcome [17] | Potency [14] | outcome [18] | Potency [19] | Potency [20] | outcome [15]

CCOC(=O)OC(C)OC1=C(C(=O)Nc2ccccn2)N(C)S(=O)(=O)c2ccccc21 (stereo unspecified)
inactive: Potency [1] | outcome [2] | outcome [3] | Potency [4] | outcome [5] | outcome [6] | Potency [7] | outcome [8] | Potency [9] | Potency [10] | Potency [16] | outcome [11] | max response [12] 1.81% | outcome [13] | outcome [17] | Potency [14] | Potency [19] | outcome [15]

CC(C)(N)C#N
inactive: Potency [1] | outcome [2] | outcome [3] | Potency [4] | outcome [5] | outcome [6] | Potency [7] | outcome [8] | Potency [9] | Potency [10] | Potency [16] | outcome [11] | max response [12] -0.492% | outcome [13] | outcome [17] | Potency [14] | outcome [18] | Potency [19] | Potency [20] | outcome [15]

O=C(O)CC(C(=O)O)S(=O)(=O)O (stereo unspecified)
inactive: Potency [1] | outcome [2] | outcome [3] | Potency [4] | outcome [5] | outcome [6] | Potency [7] | outcome [8] | Potency [10] | Potency [16] | outcome [11] | max response [12] 5.69% | outcome [13] | outcome [17] | Potency [14] | outcome [18] | Potency [19] | Potency [20] | outcome [15]

COc1ccccc1OCC1CNC(=O)O1 (stereo unspecified)
inactive: Potency [1] | outcome [2] | outcome [3] | Potency [4] | outcome [5] | outcome [6] | Potency [7] | outcome [8] | Potency [9] | Potency [10] | Potency [16] | outcome [11] | max response [12] 8.57% | outcome [13] | outcome [17] | Potency [14] | outcome [18] | Potency [19] | Potency [20] | outcome [15]

CC(C)c1ccc2ncccc2c1
inactive: Potency [1] | outcome [2] | outcome [3] | Potency [4] | outcome [5] | outcome [6] | Potency [7] | outcome [8] | Potency [9] | Potency [10] | Potency [16] | outcome [11] | max response [12] -0.522% | outcome [13] | outcome [17] | Potency [14] | outcome [18] | Potency [19] | Potency [20] | outcome [15]
